{"source": "PubChem BioAssay (NCATS)", "note": "Records with an inconclusive call do not appear. Values without a mark were called inactive. Active and inactive are the calls of the source. Calls come from the whole dose curve."}
{"target": "Peroxisome proliferator-activated receptor delta (Homo sapiens) (UniProt Q03181)", "sequence (Q03181 whole entry, looked up)": "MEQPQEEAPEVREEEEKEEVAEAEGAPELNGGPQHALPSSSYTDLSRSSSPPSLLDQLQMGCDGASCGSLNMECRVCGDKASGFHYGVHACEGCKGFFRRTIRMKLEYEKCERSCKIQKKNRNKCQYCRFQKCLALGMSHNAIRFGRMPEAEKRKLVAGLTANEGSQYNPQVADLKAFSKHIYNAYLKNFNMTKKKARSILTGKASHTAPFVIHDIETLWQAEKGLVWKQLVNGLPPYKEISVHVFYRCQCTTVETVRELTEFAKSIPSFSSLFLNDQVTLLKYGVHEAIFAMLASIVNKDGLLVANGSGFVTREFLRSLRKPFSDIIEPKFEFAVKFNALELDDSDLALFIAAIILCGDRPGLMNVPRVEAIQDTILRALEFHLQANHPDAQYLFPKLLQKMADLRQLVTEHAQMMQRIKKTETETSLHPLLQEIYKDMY", "assay": "qHTS assay for small molecule agonists of peroxisome proliferator-activated receptor delta signaling (AID 588534);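 note: 0% = DMSO basal wells and 100% = positive control agonist at 10 µM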", "details": "HEK293T PPARdelta-UAS-bla, beta-lactamase ratio, 18 h; series mostly up to 76.7 µM; activation: at the top concentration", "source_text": "NIH Chemical Genomics Center [NCGC] U.S. Environmental Protection Agency [EPA] National Institutes of Environmental Health Sciences [NIEHS] National Toxicology Program [NTP] NCGC Assay Overview The Peroxisome proliferator-activated receptors (PPARs) are lipid-activated transcription factors of the nuclear receptor superfamily with three distinct subtypes namely PPAR alpha, PPAR delta (also called PPAR beta) and PPAR gamma. All these subtypes heterodimerizes with Retinoid X receptor (RXR) and have different physiological functions. […] This role of PPAR delta implicates the potential use of its ligands in the treatment of metabolic disorders.\nCompounds were screened in a titration series in 1536-well format. […] Concentration-response titration points for each compound were fitted to the Hill equation yielding concentrations of half-maximal stimulation (EC50) and maximal response (efficacy) values. qHTS protocol for PPAR-delta beta-lactamase assay in agonist mode [Step] [Parameter] [Value] [Description] 1. Reagent; 6 uL; 4000 cells/well 2. Incubation; 37 C for 5 hrs 3. Compounds; 23 nL; 0.59 nM to 92 uM 4. […] Incubation; 37 C for 18 hrs 6. Detection reagent; 1 uL of CCF4-dye 7. Incubation; RT for 2 hrs 8. Detection; Fluorescence; Envision plate reader", "units": {"activation": "%"}}
{"smiles": "CCCCCl", "activation": -3}
{"smiles": "NNC(N)=O", "activation": 1.92}
{"smiles": "CC(C)CCON=O", "activation": 2.24}
{"smiles": "ClC=C(Cl)Cl", "outcome": "inactive"}
{"smiles": "O=[N+]([O-])C(Br)(CO)CO", "activation": -0.13}
{"smiles": "COCC(C)N(C(=O)CCl)c1c(C)csc1C", "note": "(stereo not drawn)", "activation": -11}
{"smiles": "ClCC1CO1", "note": "(stereo not drawn)", "activation": 1.46}
{"smiles": "CCOP(=O)(OCC)O/C(=C/Cl)c1ccc(Cl)cc1Cl", "outcome": "inactive"}
{"smiles": "O=Cc1ccco1", "activation": 7.51}
{"smiles": "C[C@H]1CC[C@@H]2[C@@H](C)[C@H]3[C@H](C[C@H]4[C@@H]5CC=C6CC(O[C@@H]7O[C@H](CO)[C@H](O)[C@H](O[C@@H]8O[C@H](CO)[C@@H](O)[C@H](O)[C@H]8O)[C@H]7O[C@H]7O[C@@H](C)[C@H](O)[C@@H](O)[C@H]7O)CC[C@]6(C)[C@H]5CC[C@]34C)N2C1", "note": "(stereo partly drawn)", "activation": 5.78}
{"smiles": "[O]=[Cd]", "activation": -3.76}
{"smiles": "O=C1C2CC=CCC2C(=O)N1SC(Cl)(Cl)Cl", "note": "(stereo not drawn)", "activation": -3.39}
{"smiles": "CCCCCCCCOC(=O)c1ccccc1C(=O)OCCCCCCCC", "outcome": "inactive"}
{"smiles": "O=C1CCO1", "activation": 3.96}
{"smiles": "O=C(O)C(Cl)(Cl)Cl", "outcome": "inactive"}
{"smiles": "CC(C)Nc1ccc(Nc2ccccc2)cc1", "activation": -2.67}
{"smiles": "O=[N+]([O-])c1ccccc1", "outcome": "inactive"}
{"smiles": "COc1ccc2c(c1OC)C(=O)OC2C1c2cc3c(cc2CCN1C)OCO3", "note": "(stereo not drawn)", "activation": -5.77}
{"smiles": "O=CC=O", "activation": -3.02}
{"smiles": "CC(C)(C)c1cc(O)ccc1O", "outcome": "inactive"}
{"smiles": "C=CCN=C=S", "activation": 6.03}
{"smiles": "N#CN", "activation": 1.47}
{"smiles": "O=C(NCNC(=O)NC1C(=O)NC(=O)N1CO)NC1C(=O)NC(=O)N1CO", "note": "(stereo not drawn)", "activation": -1.37}
{"smiles": "CCOC(=O)c1ccccc1C(=O)OCC", "outcome": "inactive"}
{"smiles": "Clc1ccccc1Cl", "activation": 8.95}
{"smiles": "O=C/C=C/c1ccccc1", "outcome": "inactive"}
{"smiles": "ClC1C(Cl)C(Cl)C(Cl)C(Cl)C1Cl", "note": "(stereo not drawn)", "outcome": "inactive"}
{"smiles": "ClC(Cl)(Cl)Cl", "outcome": "inactive"}
